TEAD-YAP block: TEAD-YAP interaction inhibition, primary screen, TEAD-YAP interaction inhibitor project, luminescence, HEK-TIYL cells; TEAD-Gal4/YAP UAS-luciferase luminescence; inhibition, % at 9.12 µM; actives 1.4% (n = 640,000); AID 1259422, 2018; in the data active means inhibition above about 32%;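 further: 0% = median of test compound wells and 100% = reference inhibitor wells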
MITF primary: MITF inhibitors, primary screen, biochemical, AlphaScreen, human; Microphthalmia-associated transcription factor (Homo sapiens), O75030; AlphaScreen MITF homodimerization, bead proximity signal; inhibition, % at 2.6 µM; actives 0.91% (n = 650,000); in the data active means inhibition above about 50%;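 further: 0% = vehicle wells with protein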
FBW7 act: FBW7 E3 ligase activators, primary screen, biochemical, AlphaScreen, human; F-box/WD repeat-containing protein 7 (Homo sapiens), Q969H0; AlphaScreen FBW7–phospho-cyclin E peptide binding, activator screen; normalized activity (activation), % at 26.1 µM; actives 0.13% (n = 650,000); AID 1259310, 2017; in the data active means normalized activity above about 1.9%;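 further: purified mutant Fbw7 with reduced substrate affinity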
GPR151 ag: activators of human GPR151, primary screen, cell-based, PathHunter beta-arrestin, luminescence. G-protein coupled receptor 151 (Homo sapiens), Q8TDV0. PathHunter beta-arrestin GPR151 cells. activation, % at 11.2 µM. actives 1% (n = 650,000). AID 1508602, 2020; in the data active means activation above about 4.9%;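 further: 0% = median of compound wells and 100% = cells with positive control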
Target sequence (Q8TDV0 whole entry, looked up): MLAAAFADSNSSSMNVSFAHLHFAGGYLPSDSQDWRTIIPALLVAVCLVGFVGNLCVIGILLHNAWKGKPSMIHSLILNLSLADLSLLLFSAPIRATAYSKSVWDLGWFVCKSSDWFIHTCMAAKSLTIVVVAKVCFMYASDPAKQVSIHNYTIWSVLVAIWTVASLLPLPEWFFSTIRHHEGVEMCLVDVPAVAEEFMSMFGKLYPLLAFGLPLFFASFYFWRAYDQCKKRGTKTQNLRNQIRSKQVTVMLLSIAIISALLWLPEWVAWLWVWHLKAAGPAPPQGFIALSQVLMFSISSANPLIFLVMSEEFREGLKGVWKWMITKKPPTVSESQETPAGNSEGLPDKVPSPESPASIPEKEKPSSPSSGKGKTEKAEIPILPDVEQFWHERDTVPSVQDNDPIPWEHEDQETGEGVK
The depositor's hits bear a star. Hits are enriched below; roughly 3.5% of the tested compounds scored in any of these assays.

For CC(O)C12c3ccccc3C(c3ccccc31)C1C(=O)N(c3ccccc3F)C(=O)C12 (stereo unspecified) the results were TEAD-YAP block 9, MITF primary 4, FBW7 act 2.2* and GPR151 ag -1.
For N#Cc1ccc(NC(=O)c2cc([N+](=O)[O-])ccc2Sc2nnnn2-c2ccccc2)cc1 the results were TEAD-YAP block -8, MITF primary -6, FBW7 act 0 and GPR151 ag 3.
O=C(C1CC1)N1CCc2cc(S(=O)(=O)N3CC=C(c4ccccc4)CC3)ccc21 was read as TEAD-YAP block 11, MITF primary 8, FBW7 act 0 and GPR151 ag 1.
For O=C1CCCN1CCCNc1nc(N2CCOCC2)nc2c1ncn2-c1ccccc1 the results were TEAD-YAP block 67*, MITF primary 3, FBW7 act 0 and GPR151 ag 4.
`CCOC(=O)c1c(-c2ccccc2)oc2ccc(NS(=O)(=O)c3ccc(OC)cc3)cc12` gave TEAD-YAP block 57*, MITF primary -4, FBW7 act 0 and GPR151 ag 4.
`CSc1ncccc1C(=O)Nc1cc(Cl)ccc1C` gave TEAD-YAP block -8, MITF primary 26, FBW7 act 1 and GPR151 ag 0.
Screening COc1cccc(-c2noc(-c3ccco3)n2)c1 returned TEAD-YAP block -59, MITF primary 22, FBW7 act 0 and GPR151 ag -1.
`O=C(O)C1Nc2c(O)cccc2C2C=CCC12` (stereo unspecified) gave TEAD-YAP block -3, MITF primary 108*, FBW7 act 0 and GPR151 ag 2.
Screening COc1ccc(C2C(C#N)=C(N)Oc3c2sc2ccccc32)cc1OC (stereo unspecified) returned TEAD-YAP block 56*, MITF primary 8, FBW7 act 0 and GPR151 ag 2.
COC(=O)C1=C(N)Oc2cc(C)n(CC3CCCO3)c(=O)c2C1c1ccc(Cl)cc1 (stereo unspecified) was read as TEAD-YAP block 1, MITF primary -21, FBW7 act 2.3* and GPR151 ag -1.
Screening COc1ccc(C(=O)/C(=C/N2C=CC=CC2=C(C#N)C#N)c2ccco2)cc1 returned TEAD-YAP block 48*, MITF primary 14, FBW7 act 0 and GPR151 ag -3.
COc1cccc(C(=O)Oc2coc(CSc3nnc(NC(C)=O)s3)cc2=O)c1 was read as TEAD-YAP block -2, MITF primary -5, FBW7 act 0 and GPR151 ag -1.
`COc1cccc(-c2noc(C3CCCN(C(=O)c4c(OC)cccc4OC)C3)n2)c1` (stereo unspecified) gave TEAD-YAP block 63*, MITF primary 10, FBW7 act 0 and GPR151 ag -1.
O=C(CSc1nc2ccsc2c(=O)n1Cc1ccccc1)c1ccc(F)cc1 was read as TEAD-YAP block 8, MITF primary 12, FBW7 act 0 and GPR151 ag 0.
For CNC(=O)c1ccccc1Nc1cc(Nc2ccc(C(=O)N(C)C)cc2C)ncc1C(F)(F)F the results were TEAD-YAP block 73*, MITF primary -4, FBW7 act 0 and GPR151 ag 0.
Screening COc1ccc(CCNc2nc(-c3c(C)nn(C)c3C)nc3c2ncn3-c2ccsc2)cc1 returned TEAD-YAP block -6, MITF primary 5, FBW7 act 0 and GPR151 ag 3.
For CCN(CC)C(=O)N1CCN(c2ccccc2F)CC1 the results were TEAD-YAP block -2, MITF primary 3, FBW7 act 0 and GPR151 ag -1.
`Cc1ccnc(NC(c2cccc(O)c2)c2ccc3ccc(C)nc3c2O)c1` (stereo unspecified) gave TEAD-YAP block 13, MITF primary 5, FBW7 act 0 and GPR151 ag 0.
`Cc1ccc(-c2noc(-c3ccc(O)cc3)n2)cc1` gave TEAD-YAP block 74*, MITF primary 3, FBW7 act 1 and GPR151 ag -9.
COc1ccc(N2C(=O)C3C(c4cccc(Br)c4)OC4(C(=O)c5ccccc5C4=O)C3C2=O)cc1 (stereo unspecified) was read as TEAD-YAP block 5, MITF primary 81*, FBW7 act 0 and GPR151 ag 0.
CSc1nnc2n(/N=C/c3cc4c(cc3Br)OCO4)cnn12 was read as TEAD-YAP block 8, MITF primary 2, FBW7 act 0 and GPR151 ag -1.
Screening Oc1c(C(c2ccc(Cl)cc2)N2CCCCC2)ccc2cccnc12 (stereo unspecified) returned TEAD-YAP block 71*, MITF primary 3, FBW7 act -2 and GPR151 ag -1.
O=C(NCCCN1CCCC1=O)c1ccc2nc(Nc3ccccn3)sc2c1 was read as TEAD-YAP block -3, MITF primary -4, FBW7 act 0 and GPR151 ag -1.
`Cc1ccccc1S(=O)(=O)Nc1cc(Br)cc2cccnc12` gave TEAD-YAP block 36*, MITF primary 18, FBW7 act 0 and GPR151 ag 1.
For CC(C)n1cnc2c(NC3CCN(Cc4ccccc4)CC3)nc(Nc3ccccn3)nc21 the results were TEAD-YAP block 30, MITF primary 13, FBW7 act 0 and GPR151 ag 0.
For O=C1NC(=O)C(=Cc2cc(Br)c(I)o2)C(=O)N1 the results were TEAD-YAP block 2, MITF primary 59*, FBW7 act -1 and GPR151 ag -1.
`O=C(NCCCN1CCCC1=O)c1cccc(Nc2ccc(-n3ccnc3)cc2)c1` gave TEAD-YAP block 4, MITF primary 12, FBW7 act 0 and GPR151 ag 1.
Screening CC(=O)OC12CO[C@@H]1C[C@H](O)[C@@]1(C)C(=O)[C@H](O)C3=C(C)[C@@H](OC(=O)[C@H](O)[C@@H](NC(=O)OC(C)(C)C)c4ccccc4)CC(O)([C@@H](OC(=O)c4ccccc4)[C@H]21)C3(C)C (stereo partly specified) returned TEAD-YAP block 51*, MITF primary 8, FBW7 act 0 and GPR151 ag -2.
Screening CCN(c1ccc(NS(=O)(=O)c2ccccc2[N+](=O)[O-])cc1)C(C)C returned TEAD-YAP block -9, MITF primary -1, FBW7 act 0 and GPR151 ag 0.
`Cc1cc([N+](=O)[O-])ccc1N1C(=O)c2ccccc2C1=O` gave TEAD-YAP block 4, MITF primary 5, FBW7 act 0 and GPR151 ag 0.
CC(C)c1ccc(NC(=O)CSc2nc3ccccc3n2S(=O)(=O)c2cccs2)cc1 was read as TEAD-YAP block -7, MITF primary 8, FBW7 act 1 and GPR151 ag 0.
Screening CC(=O)C1=C(O)C(=O)N(c2nnn(C)n2)C1c1cccs1 (stereo unspecified) returned TEAD-YAP block -1, MITF primary 5, FBW7 act 3.6* and GPR151 ag -1.
`COc1ccc(-c2nnc(SCC(=O)NCc3ccccc3)nc2-c2ccc(OC)c(OC)c2)cc1OC` gave TEAD-YAP block 47*, MITF primary -12, FBW7 act 0 and GPR151 ag 0.
Screening c1ccc(Cn2nnnc2-c2ccc(Nc3nccc(-c4cccc(N5CCOCC5)c4)n3)cc2)cc1 returned TEAD-YAP block 0, MITF primary 19, FBW7 act 2.0* and GPR151 ag -1.
Cc1cc(NC(=O)CCN2CCN(C/C=C/c3ccccc3)CC2)ccc1Br was read as TEAD-YAP block 15, MITF primary 3, FBW7 act 0 and GPR151 ag 1.
For COc1ccc(C2C(C(=O)Nc3ccccc3OC)c3ccccc3C(=O)N2c2ccc(OC)cc2)cc1 (stereo unspecified) the results were TEAD-YAP block 6, MITF primary 16, FBW7 act 0 and GPR151 ag -1.

High-throughput results as filed in PubChem BioAssay.
